Rows were chosen to be rich in hits. Some 27% of all compounds tested hit in one or more screens of this group.
CYP2C9 activ = human CYP2C9 activators, primary screen, biochemical, luminescence. Cytochrome P450 2C9 (Homo sapiens), P11712. recombinant CYP2C9, luciferin-H conversion; active compounds read high; factor 1 = untreated enzyme, 0 = blocked. activation factor at 5 µM. hit rate 1.4% among 96,000. AID 1024, 2008;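 active = activation factor of 2 or more for CYP2C9 at a 5 µM dose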;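 also: 0 = sulfaphenazole-blocked wells and 1 = vehicle-only wells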
sEH act = soluble epoxide hydrolase activators, primary screen, biochemical, human sEH; activation, % at 2 µM; AID 717, 2007; purified human sEH enzymatic activity, activator screen; hit rate 0.04% among 91,000; Bifunctional epoxide hydrolase 2 (Homo sapiens), P34913; in the data active = activation above about 37%
CYP2C19 act = human CYP2C19 activators, primary screen, biochemical, luminescence; recombinant CYP2C19, luciferin-H EGE luminescence; active compounds read high; 0 = fully inhibited enzyme, 1 = untreated enzyme; Cytochrome P450 2C19 (Homo sapiens), P33261; 96,000 tested, under 10 active; AID 1025, 2008; activation factor at 5 µM;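 active = activation factor of at least 2 at 5 µM in the primary screen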;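 also: 0 = wells with 2.5 mM tranylcypromine and 1 = vehicle-only wells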
Target sequence (P33261 whole entry, looked up): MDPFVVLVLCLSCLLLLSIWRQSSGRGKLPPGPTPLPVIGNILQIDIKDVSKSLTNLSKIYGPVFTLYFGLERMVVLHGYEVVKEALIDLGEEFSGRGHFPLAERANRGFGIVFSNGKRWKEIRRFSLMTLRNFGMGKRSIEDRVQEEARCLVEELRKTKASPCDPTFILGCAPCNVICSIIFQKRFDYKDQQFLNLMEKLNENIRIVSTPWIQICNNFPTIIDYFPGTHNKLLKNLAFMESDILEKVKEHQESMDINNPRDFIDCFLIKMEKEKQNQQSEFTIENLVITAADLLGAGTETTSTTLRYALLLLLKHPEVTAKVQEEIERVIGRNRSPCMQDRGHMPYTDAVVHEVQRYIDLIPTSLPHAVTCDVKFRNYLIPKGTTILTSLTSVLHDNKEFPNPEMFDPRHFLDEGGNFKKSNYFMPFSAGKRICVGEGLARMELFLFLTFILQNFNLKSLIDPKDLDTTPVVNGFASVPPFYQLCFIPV
CYP2C9 inhib = blockers of cytochrome P450 2C9 activity – biochemical, luminescence, ADME assay, primary screen; P11712; CYP2C9 Supersomes, luciferin-H conversion; inhibition, % at 5 µM; hit rate 20% among 96,000;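 active = blocking of liver enzyme CYP2C9 beyond about 50% at 5 µM, limit read from the data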
sEH inhibitor = soluble epoxide hydrolase inhibitors, primary screen, biochemical, human sEH | Bifunctional epoxide hydrolase 2 (Homo sapiens), P34913 | recombinant human sEH enzymatic activity assay | inhibition, % at 2 µM | hit rate 0.34% among 91,000 | AID 707, 2007; in the data active = inhibition above about 80%
CYP2C19 inh = blockers of cytochrome P450 2C19 activity – biochemical, luminescence, ADME assay, primary screen | CYP2C19 Supersomes, luciferin-H EGE luminescence, 30 min | hit rate 21% among 96,000 | AID 778, 2007 | inhibition, % at 5 µM | P33261;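 active = CYP2C19 inhibition above a set limit at 5 µM in the primary screen, cut at about 50% in these data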;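 also: plate controls were negative control wells for no effect and 2.5 mM tranylcypromine positive control for full effect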
Numbers without * were called inactive; . = no result shown.

SMILES	CYP2C9 activ	sEH act	CYP2C19 act	CYP2C9 inhib	sEH inhibitor	CYP2C19 inh
CN(C)C(=O)COC(=O)[C@H](Cc1ccccc1)NC(=O)c1ccco1	0.8	-1	0.9	16	3	8
O=C(Cn1cnc2ccc(Cl)cc2c1=O)c1cccs1	0.7	3	0.5	32	-4	54*
Cc1ccc(C(=O)Nc2nncs2)cc1S(=O)(=O)N1CCOCC1	0.6	22	0.5	37	-21	45
CCC(=O)N1CCN=C1SCc1ccc(Cl)cc1	0.8	12	0.2	19	-13	84*
N=c1c2c(ncn1CCN1CCOCC1)Oc1ccc3ccccc3c1C2c1ccccc1 (configuration not stated)	0.9	17	0.6	8	-16	38
CN1C(=O)N(S(=O)(=O)c2ccc(F)c(F)c2F)C(=O)C1(C)C	1.1	4	1	-7	-5	0
Clc1ccc(COn2nnc3ccccc32)c(Cl)c1	0.9	-4	0.4	8	6	64*
NC(=O)C1(N2CCCCC2)CCN(C2CC(=O)N(Cc3cccs3)C2=O)CC1 (configuration not stated)	1.2	12	1	-24	-14	-2
O=C(COC(=O)CCC(=O)c1ccc2c(c1)OCCO2)NCc1ccc2c(c1)OCO2	0.2	-4	0.5	81*	6	50
Cc1c(C(=O)N2CCCc3ccccc32)oc2ccc(S(=O)(=O)N3CCOCC3)cc12	0.1	-2	0	85*	2	96*
COc1ccccc1OCCSc1nnnn1-c1ccc(C)cc1	0.8	-3	0	23	7	99*
CCCC(=O)N1CCN(c2ccc(NC(=O)c3sc4ccccc4c3Cl)cc2)CC1	1	10	0.9	-1	-9	15
N#Cc1c(-c2ccccc2)nc2n(c1=O)CCS2	1.1	-17	0.8	-12	17	20
COc1ccc(CCNc2oc(COc3ccccc3F)nc2C#N)cc1OC	0.1	-12	0	91*	12	96*
Cc1ccc(S(=O)(=O)NC(=O)c2cc(C)n(-c3cc(S(=O)(=O)N4CCOCC4)ccc3N3CCCC3)c2C)cc1	0.7	3	1.1	28	-1	-7
COc1ccc(-c2ccnc(SCC(=O)Nc3ccccn3)n2)cc1	.	7	.	.	-7	.
O=C(c1cc(-c2ccccc2)nc2ccccc12)N1CCN(c2ccccn2)CC1	0.5	-9	0.6	52*	8	37
Nc1nc(Cl)cc(N2CCC(c3cc(-c4ccc(Cl)cc4Cl)n[nH]3)CC2)n1	1	8	0.8	-4	-2	24
c1ccc(Cc2nnc3sc(-c4ccncc4)nn23)cc1	0.5	-6	0	52*	8	96*
C=CCn1c(COc2ccc(Cl)cc2)nnc1SCC(=O)N/N=C/c1cccc(O)c1	0.7	-11	0.9	29	11	10
CS(=O)CCC(NS(=O)(=O)c1ccccc1)C(=O)O (configuration not stated)	0.9	.	1.2	5	.	-17
COc1ccccc1CNC(=O)COC(=O)c1n[nH]c2ccccc12	2.3*	7	0	-134	-5	97*
Cc1csc(SCc2nnc(-c3ccccc3Br)o2)n1	0.6	.	0.4	42	.	60*
Cc1noc(C)c1S(=O)(=O)Nc1ccc(C(=O)N2CCN(c3cccc(Cl)c3)CC2)cc1	0.2	0	1.1	79*	0	-6
O=C(Oc1ccccc1)c1ccc(COC(=O)c2cnccn2)cc1	0.4	-10	0.6	56*	8	45
CC(NC(=O)COc1ccc(/C=N/NC(=O)C(=O)Nc2ccccc2Br)cc1)c1ccccc1 (configuration not stated)	0.3	0	0.5	69*	2	47
CC(=O)NC(CCS(C)(=O)=O)C(=O)Nc1cccc(C(C)=O)c1 (configuration not stated)	1	8	1	-4	-4	-3

Screens: PubChem BioAssay, several laboratories
